# High-throughput results deposited in PubChem by National Center for Advancing Translational Sciences (NCATS).
# ALOX15 inhib – 15-hLO (ALOX15) enzyme inhibition; Potency, µM (doses to about 57.1 µM), for inactives: top-dose activity change, negative = inhibition, most hits filed as inhibitors; 1.4% of 74,000 active; purified 15hLO-1, xylenol orange hydroperoxide absorbance; P16050; note: % is set by controls: 0 for no effect and ±100 for the full control effect; nearly all actives have a fitted effect of over 55% in size
#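 Quantitative HTS in 25 mM Hepes pH 7.5 containing 0.01% Triton X-100: human 15hLO-1 at 40 nM, arachidonic acid at 50 uM, 6 min turnover. Product quantified via ferrous oxidation/xylenol orange, 573:405 nm absorbance ratio.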
# Hsp90 Hop PPI – changes Hsp90-Hop TPR2A binding signal, up or down; AlphaScreen TPR2A-His6 binding biotin-Hsp90 C-terminal peptide; Potency, µM (doses to about 57 µM), without a hit: at the top dose activity change, negative = inhibition; 0.44% of 71,000 active; AID 595; active = well fitted curve in either direction with a large enough effect; inconclusive = small, poorly fitted or top-dose-only effect, or another doubt; note: % is set by controls: 0 for no effect and ±100 for the full control effect
# CRE Fsk mod – CRE-bla signaling modulation under forskolin stimulation | AID 662 | Potency, µM (doses to about 38.2 µM), without a hit: at the highest dose activity change, negative = inhibition, actives largely listed as activators | CHO CRE-bla reporter (cAMP response element driving beta-lactamase), forskolin EC10, beta-lactamase ratio | 2.5% of 71,000 active; active = well fitted activation curve with a large enough effect in the signal ratio, with a control signal flat, not every such curve was filed as active; inconclusive = small, poorly fitted or top-dose-only effect, or effect the other way, or a change in a side signal; the % refers to the signal ratio; note: % of control where 0% means no effect
#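 CRE-bla CHO cells stimulated with EC10 NKH 477 (water-soluble forskolin) and compound titrations, 3 h at 37C; beta-lactamase read with CCF4 after 2 h at room temperature. Activity from 460/530 nm emission ratio, AC50 values for positive or negative modulation.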
# IkB signaling – IkB pathway inhibition in ABC-DLBCL cells. AID 445. Potency, µM (doses to about 57.1 µM), for inactives: at the top dose IkBa stabilization activation. ABC-DLBCL IkBa-CBG/CBR dual luciferase ratio, 4 h; response scale: scaled: untreated 0%, proteasome inhibitor 100%. 0.04% of 110,000 active; active = well fitted curve in the direction sought with a large enough effect in the signal ratio, not every such curve was filed as active; inconclusive = small, poorly fitted or top-dose-only effect, or a change in a side signal; the % refers to the signal ratio;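 note: the direction sought is a rising ratio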
#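 Luminescence ratio of IκBα-fused green versus native red beetle luciferase in OCI-Ly3 cells, 4 h post-doxycycline with compound; red signal alone, scaled from basal (0%) to zero light (-100%), flagged nonspecific or cytotoxic effects.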
# Tau fil binding – tau filament binding. P10636. recombinant tau filaments, thioflavin S fluorescence, 15 h; filaments grown with octadecylsulfate alongside compound. Potency, µM (titrated, usually from 57.1 µM), inactives show top-dose activity change, negative = inhibition. 2% of 71,000 active. AID 596;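 note: % is set by controls: 0 for no effect and ±100 for the full control effect; actives lower thioflavin S fluorescence by blocking filaments or displacing dye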
# Target sequence (P10636 whole entry, looked up): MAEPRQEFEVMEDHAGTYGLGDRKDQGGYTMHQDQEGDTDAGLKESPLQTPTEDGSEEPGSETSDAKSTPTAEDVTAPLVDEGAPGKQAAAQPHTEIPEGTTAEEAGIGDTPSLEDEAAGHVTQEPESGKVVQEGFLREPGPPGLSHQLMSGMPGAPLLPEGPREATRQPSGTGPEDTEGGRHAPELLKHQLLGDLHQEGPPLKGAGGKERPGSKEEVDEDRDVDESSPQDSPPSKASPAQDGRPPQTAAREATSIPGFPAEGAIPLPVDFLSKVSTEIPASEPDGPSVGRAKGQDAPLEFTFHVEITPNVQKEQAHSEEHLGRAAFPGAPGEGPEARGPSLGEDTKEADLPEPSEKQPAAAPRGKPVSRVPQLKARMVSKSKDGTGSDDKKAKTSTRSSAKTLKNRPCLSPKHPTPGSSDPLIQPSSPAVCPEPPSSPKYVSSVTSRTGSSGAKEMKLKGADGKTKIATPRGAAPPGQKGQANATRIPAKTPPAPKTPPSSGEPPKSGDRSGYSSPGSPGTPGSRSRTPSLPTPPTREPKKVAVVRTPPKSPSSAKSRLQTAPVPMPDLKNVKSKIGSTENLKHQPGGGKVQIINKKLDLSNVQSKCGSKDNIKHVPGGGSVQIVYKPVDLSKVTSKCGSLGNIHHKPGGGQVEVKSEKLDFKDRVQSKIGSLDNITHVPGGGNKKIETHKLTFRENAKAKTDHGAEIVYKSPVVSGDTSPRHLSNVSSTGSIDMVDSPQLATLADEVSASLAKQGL
#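 His-tagged recombinant human tau (exons 2, 3 and 10 included), 1 uM, was induced to fibrillize by 30 uM sodium octadecylsulfate with compound present. After 15 h at 37 C, thioflavine S fluorescence (ex 450, em 510 nm) was read.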
# Starred values were filed as active, the others as inactive; i = inactive; ? = inconclusive; / = not tested or not shown; [ ] = remark or other dose. Only some compounds are listed: those with a hit (about 3.6% of all), similar ones and a draw of the others. Unless noted, calls come from the whole dose curve; as a rule, active = well fitted curve in the direction sought with a large enough effect; inconclusive = small, poorly fitted or top-dose-only effect, or another doubt; inactive = no such curve, though single readings can be large; an effect the other way counts as inactive or inconclusive. Potency is the fitted concentration of half-maximal effect.
SMILES,ALOX15 inhib,Hsp90 Hop PPI,CRE Fsk mod,IkB signaling,Tau fil binding
CCn1nnc2cc(C(=O)Nc3cccc(C)c3C)ccc21,/,/,/,-2.8%,/
CCc1ccc2[nH]c(=O)c(CN(CCCN3CCOCC3)C(=O)Nc3ccc(F)cc3)cc2c1,15.8µM*,?,?,?,3.5%
Cc1cc(C)n2nc(SCC(=O)Nc3ccc(F)cc3)nc2n1,-0.2%,-6.7%[2.3 µM],5.01µM*,-1.6%,-4.9%
COc1ccc(N2CCN(C(=O)C(C)(C)Oc3ccc(Cl)cc3)CC2)cc1,?,-4.7%[2.3 µM],-16.0%,?,12.6µM*
O=C(NCc1ccco1)c1cc2cc3ccc(Cl)cc3nc2o1,8.0%,-0.8%,2µM*,-1.2%,-17.9%
COc1ccc(NC(=O)CCc2c(C)nn(-c3ccc(N4CCCCC4)nn3)c2C)cc1Cl,/,/,/,3.1%,/
N#Cc1cc2c(nc1SCc1ccncc1)CCC2,?,-1.9%,12.0%,0.2%,6.31µM*
CN(C)c1cccc(O)c1,-20.9%,-2.6%,-8.0%,3.7%,31.6µM*
COc1ccc(NC(=O)C2(S(=O)(=O)c3ccc(C)cc3)CC2)c(OC)c1,/,/,/,0.8%,/
CC(=O)NCCNc1nc(-c2ccc(C(=O)N(C)C)cc2)nc2ccccc12,4.7%,1.5%,?,1.3%[11.4 µM],-1.0%
COc1ccc(N2CCN(c3nc(NCCc4ccc(OC)c(OC)c4)nc(OC)n3)CC2)cc1,-11.4%,-25.0%,3.16µM*,?,-7.5%
COC(=O)N1CCC2(CC1)CCN(c1ncccn1)CC2,5.9%,-3.5%,?,0.9%[11.4 µM],-2.9%
CN1C(=O)CSc2ccc(NC(=O)N3CCN(c4ccccn4)CC3)cc21,-16.5%,-8.8%,?,?,-26.9%
COc1nc(NCC(C)C)nc(Oc2ccc(=O)n(-c3ccccc3)n2)n1,5.5%,0.8%,12.6µM*,-3.2%,-19.8%
Nc1ncnc2nc[nH]c12.Nc1ncnc2nc[nH]c12.[Cl][Pt]([Cl])([Cl])[Cl],/,-5.3%[11 µM],0.6%[7.6 µM],1.2%[11.4 µM],0.2%[11.4 µM]
COc1ccc(CC(=O)NCc2nc3cccnc3n2Cc2ccc(C)cc2)cc1,/,/,/,0.3%,/
c1ccc(CCc2nc(-c3cccnc3)no2)cc1,6.6%,-2.5%,10.8%,3.8%,-0.6%
Cc1noc(COc2ccc(OCc3nc(C)no3)cc2)n1,0.0%,0.4%,-0.7%,0.4%,0.794µM*
CCCC(=O)N(c1ccc2oc(=O)sc2c1)S(=O)(=O)c1ccccc1,25.1µM*,-11.3%,?,1.9%,-12.8%
CCOC(=O)c1[nH]c2ccc(OC)cc2c1NC(=O)c1nonc1C,0.1%,-7.0%,3.98µM*,3.8%,13.7%
COc1ccc(-c2cc(C(F)(F)F)n3nc(C(=O)N4CCCCC4)cc3n2)cc1,-7.6%,?,12.6µM*,-2.5%,-25.4%
COc1ccc(-n2nc(C(=O)NCc3ccc(F)cc3Cl)c3c4ccccc4n(C)c3c2=O)cc1Cl,/,/,/,-2.3%,/
CCOC(=O)c1[nH]c(C)c(C(=O)Nc2cc(OC)ccc2OC)c1C,-0.8%,-5.5%,10µM*,1.2%,4.1%
O=C(Nc1ccc(CN2CCCCC2)cc1)c1ccc2c(c1)OCO2,-2.1%,-0.6%,1.4%,2.5%,24.4%
C#CCCCO/N=C1/C[C@@H](O)[C@@H](O)[C@@H]2[C@@H]3C(=O)N([C@@H](C)c4ccccc4)C(=O)[C@H]3CC[C@@H]12,-0.8%[11.4 µM],/,/,/,/
CCC(C)n1cnc2c(c1=O)c1nc3ccccc3nc1n2-c1ccc2c(c1)OCCO2 (stereo unspecified),-5.3%,0.0%,?,-0.8%,-10.3%
COc1ccc2c(CSc3nc4nc(C)cc(C)n4n3)cc(=O)oc2c1,-6.0%,-0.3%,10µM*,-0.9%,-1.4%
COc1cc(C)cc2c(-c3c(O)cc(O)c4c3C[C@H](C)N[C@@H]4C)cc(-c3cc(-c4c(O)cc(O)c5c4C[C@H](C)N[C@@H]5C)c4cc(C)cc(OC)c4c3O)c(O)c12,-18.4%[11.4 µM],-12.5%[11 µM],?,1.4%[11.4 µM],3.98µM*
CCOC(=O)c1cn(-c2ccccc2)nc1-c1ccncc1,4.3%,3.6%,10µM*,0.1%,7.6%
Cc1cc(C)n2c(Br)c(CSc3nc4ccccc4o3)nc2n1,?,-4.5%,6.31µM*,-0.9%,24.2%
